Assay results taken from PubChem BioAssay (EPA / NIEHS).
Results filed as inconclusive are left out. Activity calls are given as the source filed them. How the source made its calls, unless noted: active means hit-call score of the fitted dose curve at least 0.9, where 1 is the maximum; inactive means score below 0.9.

Legend:
[1] = CCTE_Shafer_MEA_acute_per_burst_spike_number_mean: CCTE's Neural Acute Assay for Average Number of Spikes Per Burst, Shafer Lab (AID 2284015);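 further: hits are decreases in mean spikes per burst versus baseline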
In short: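 We recorded spontaneous network firing of rat cortical neurons for 40 min before and 40 min during exposure to compound at 0.03-40 uM, at 37 C. Spikes were detected adaptively at 8x rms noise, and the change in average spikes per burst was fitted against DMSO.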

[2] = CCTE_Shafer_MEA_acute_interburst_interval_mean: CCTE's Neural Acute Assay for Mean Interburst Interval, Shafer Lab (AID 2284016);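 further: percent change of mean interburst interval versus each well's own pre-dose baseline; curves fitted for decrease in interburst interval relative to DMSO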
In short: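 MEA recording of spontaneous network bursting in primary rat cortical cultures; mean interburst interval was compared before and after a 40-min compound exposure (0.03-40 uM) and expressed as percent change, relative to DMSO.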

[3] = CCTE_Shafer_MEA_acute_burst_percentage_mean: CCTE's Neural Acute Assay for Percentage of Spikes in a Burst, Shafer Lab (AID 2284017);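 on AC50: curve fitted for loss of signal so potency reflects decreased burst percentage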
In short: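 Compounds were tested at 0.03-40 uM on primary rat cortical neuron networks grown over microelectrodes, with at least three wells per compound. Spontaneous firing was recorded for 40 min before and 40 min after dosing, and the change in burst percentage was computed per well.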

[4] = CCTE_Shafer_MEA_acute_burst_percentage_std: CCTE's Neural Acute Assay for Standard Deviation of Burst Percentage, Shafer Lab (AID 2284018);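 further: fitted in the negative direction so actives lower burst percentage SD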
In short: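 Rat primary cortical neurons on 48-well MEAs, DIV 13 or 15, 37 C. 40-min baseline then 40-min recording with compound (0.03-40 uM); well-level SD of per-electrode burst spike percentage, expressed as percent change from baseline.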

[5] = CCTE_Shafer_MEA_acute_per_network_burst_spike_number_mean: CCTE's Neural Acute Assay for Average Number of Spikes in a Network Burst, Shafer Lab (AID 2284019);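 on AC50: curve fitted for loss of signal so actives reduce spikes per network burst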
In short: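 Rat primary cortical neurons on 48-well MEA at DIV 13 or 15, 37 C; compounds 0.03-40 uM, at least three wells each. 40-min baseline then 40-min exposure recording; percent change in mean spikes per network burst.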

[6] = CCTE_Shafer_MEA_acute_per_network_burst_electrodes_number_mean: CCTE's Neural Acute Assay for Mean Number of Electrodes in a Network Burst, Shafer Lab (AID 2284021);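 further: curves fitted for decreases only so hits reduce electrodes per burst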
In short: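 Rat primary cortical neurons on 48-well MEAs, DIV 13 or 15, were treated at 0.03-40 uM. Spikes were detected at 8x rms noise and recorded at 37 C. The mean electrodes per network burst in a 40 min exposure recording was expressed as percent change from a 40 min baseline.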

[7] = CCTE_Shafer_MEA_acute_cross_correlation_area: CCTE's Neural Acute Assay for Area of Cross Correlation, Shafer Lab (AID 2284024);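 further: curves fitted for loss of cross-correlation area so actives lower synchrony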
In short: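 Rat primary cortical neurons on 48-well MEA, DIV 13 or 15; compounds 0.03-40 uM. Baseline and post-exposure 40 min recordings at 37 C; percent change in area under pooled inter-electrode cross-correlation near zero lag, relative to DMSO.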

[8] = CCTE_Shafer_MEA_acute_synchrony_index: CCTE's Neural Acute Assay for Synchrony, Shafer Lab (AID 2284027);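 further: network synchrony index of spontaneous spiking in primary rat cortical neurons on MEAs; fitted for loss of signal so actives lower synchrony relative to DMSO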
In short: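 Spontaneous firing of mature rat cortical networks is captured extracellularly on microelectrode arrays at 37 C, with wells needing ≥10 active electrodes. Each compound (0.03-40 uM) is judged by the change in synchrony index from baseline over 40 min.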

[9] = target: Estrogen receptor (Homo sapiens) (UniProt P03372); test: CCTE_Deisenroth_AIME_96WELL_LUC_Active: CCTE's 96-well Estrogen Receptor Transactivation Assay with AIME metabolic competence (ERTA luciferase; metabolism positive), Deisenroth Lab (AID 2284023; active means hit-call score of the fitted dose curve at least 0.9, where 1 is the maximum)
Procedure: (§1) CCTE_Deisenroth_AIME_96WELL (AIME metabolism assay) is a cell-based, single-readout assay that uses VM7Luc4E2, a human mammary gland/breast cell line, with measurements taken at 24 hour after chemical dosing in a 96-well plate.CCTE_Deisenroth_AIME_96WELL_LUC_Active is one of four assay components measured or calculated from the CCTE_Deisenroth_AIME_96WELL assay. It is designed to make measurements of luciferase induction, a form of inducible reporter, as detected with bioluminescence signals by luciferase-coupled ATP quantitation technology.CCTE_Deisenroth_AIME_96WELL_LUC_Active is a component of the CCTE_Deisenroth_AIME_96WELL assay that measures the effect of retroftting the VM7Luc ERTA assay with the Alginate Immobolization of Metabolic Enzymes (AIME) metabolism method. AIME is optimized to impart phase I hepatic metabolism using phenobarbital/beta-naphthoflavone induced hepatic S9 from male Sprague Dawley rats. Parent chemicals are incubated for 2 hours in the AIME assay prior to transfer to the VM7Luc ERTA assay plate. […] This endpoint evaluates reporter induction in metabolism positive mode. […] This assay endpoint, CCTE_Deisenroth_AIME_96WELL_LUC_Active, was analyzed in the positive analysis fitting direction relative to 17beta-estradiol as the positive control in the ERTA assay. […]

[10] = target: Estrogen receptor (Homo sapiens) (UniProt P03372); test: CCTE_Deisenroth_AIME_96WELL_LUC_Inactive: CCTE's 96-well Estrogen Receptor Transactivation Assay without AIME metabolic competence (ERTA luciferase; metabolism negative), Deisenroth Lab (AID 2284025; active means hit-call score of the fitted dose curve at least 0.9, where 1 is the maximum)
Procedure: as §1, with “96-well plate.CCTE_Deisenroth_AIME_96WELL_LUC_Inactive” for “96-well plate.CCTE_Deisenroth_AIME_96WELL_LUC_Active”, “quantitation technology.CCTE_Deisenroth_AIME_96WELL_LUC_Inactive” for “quantitation technology.CCTE_Deisenroth_AIME_96WELL_LUC_Active”, “metabolism negative” for “metabolism positive”, “endpoint, CCTE_Deisenroth_AIME_96WELL_LUC_Inactive,” for “endpoint, CCTE_Deisenroth_AIME_96WELL_LUC_Active,”

Chain of Estrogen receptor (Homo sapiens) (P03372 whole entry, looked up): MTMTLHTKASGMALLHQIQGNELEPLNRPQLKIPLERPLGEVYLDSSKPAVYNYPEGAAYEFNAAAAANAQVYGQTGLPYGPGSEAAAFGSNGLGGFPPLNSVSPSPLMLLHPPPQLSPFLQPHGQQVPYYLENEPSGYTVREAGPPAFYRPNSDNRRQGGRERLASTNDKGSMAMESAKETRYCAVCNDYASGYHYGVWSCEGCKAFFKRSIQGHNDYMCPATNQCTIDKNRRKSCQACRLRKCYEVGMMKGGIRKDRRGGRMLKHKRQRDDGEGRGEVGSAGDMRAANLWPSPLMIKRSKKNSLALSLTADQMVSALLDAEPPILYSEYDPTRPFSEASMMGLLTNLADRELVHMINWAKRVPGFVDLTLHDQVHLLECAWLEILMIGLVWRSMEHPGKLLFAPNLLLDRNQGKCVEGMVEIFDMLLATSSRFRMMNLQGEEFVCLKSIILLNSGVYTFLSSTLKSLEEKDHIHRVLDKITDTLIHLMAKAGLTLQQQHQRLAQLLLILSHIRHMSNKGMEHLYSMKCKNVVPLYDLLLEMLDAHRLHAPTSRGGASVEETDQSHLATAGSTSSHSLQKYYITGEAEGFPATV

## O=C(O)C(F)(F)C(F)(F)C(F)(F)C(F)(F)C(F)(F)C(F)(F)C(F)(F)C(F)(F)C(F)(F)C(F)(F)F
[1]
  AC50: 5.97 µM (active)
[2]
  outcome: inactive
[3]
  outcome: inactive
[4]
  outcome: inactive
[5]
  outcome: inactive
[6]
  outcome: inactive
[7]
  outcome: inactive
[8]
  outcome: inactive

## CC(C)(c1ccccc1)c1ccc(O)c(C(C)(C)c2ccccc2)c1
[1]
  outcome: inactive
[2]
  AC50: 4.19 µM (active)
[3]
  AC50: 7.18 µM (active)
[4]
  AC50: 20 µM (active)
[5]
  outcome: inactive
[6]
  outcome: inactive
[7]
  outcome: inactive
[8]
  AC50: 6.29 µM (active)

## CCOP(=S)(OCC)SCSP(=S)(OCC)OCC
[1]
  outcome: inactive
[2]
  outcome: inactive
[3]
  AC50: 20 µM (active)
[4]
  outcome: inactive
[5]
  outcome: inactive
[6]
  AC50: 11.8 µM (active)
[7]
  outcome: inactive
[8]
  AC50: 24.4 µM (active)

## CC(C)(C)c1cc(O)ccc1O
[1]
  outcome: inactive
[2]
  outcome: inactive
[3]
  AC50: 20 µM (active)
[4]
  outcome: inactive
[5]
  outcome: inactive
[6]
  outcome: inactive
[7]
  outcome: inactive
[8]
  AC50: 29.9 µM (active)

## O=C(Nc1ccc2[nH]ccc2c1)c1cc2cc(F)ccc2n1Cc1cccc(F)c1
[1]
  outcome: inactive
[2]
  AC50: 4.2 µM (active)
[3]
  outcome: inactive
[4]
  outcome: inactive
[5]
  outcome: inactive
[6]
  outcome: inactive
[7]
  outcome: inactive
[8]
  outcome: inactive

## ClC1(Cl)C2(Cl)C3(Cl)C4(Cl)C(Cl)(Cl)C5(Cl)C3(Cl)C1(Cl)C5(Cl)C24Cl (stereo not given)
[1]
  outcome: inactive
[2]
  outcome: inactive
[3]
  outcome: inactive
[4]
  outcome: inactive
[5]
  outcome: inactive
[6]
  outcome: inactive
[7]
  outcome: inactive
[8]
  outcome: inactive

## C=CC#N
[9]
  outcome: inactive
[10]
  outcome: inactive

## CC(=O)OC(c1ccccc1)C(Cl)(Cl)Cl (stereo not given)
[1]
  outcome: inactive
[2]
  outcome: inactive
[3]
  AC50: 15 µM (active)
[4]
  outcome: inactive
[5]
  outcome: inactive
[6]
  outcome: inactive
[7]
  outcome: inactive
[8]
  AC50: 26.7 µM (active)

## CCC(=O)C(CC(C)N(C)C)(c1ccccc1)c1ccccc1 (stereo not given)
[1]
  outcome: inactive
[2]
  outcome: inactive
[3]
  AC50: 26.2 µM (active)
[4]
  outcome: inactive
[5]
  outcome: inactive
[6]
  outcome: inactive
[7]
  AC50: 62 nM (active)
[8]
  outcome: inactive

## CCN1CCC2(CC1)COc1cc3c(cc12)N(C(=O)c1ccc(-c2ccc(-c4nnc(C)o4)cc2C)cc1)CC3
[1]
  outcome: inactive
[2]
  outcome: inactive
[3]
  AC50: 27.3 µM (active)
[4]
  outcome: inactive
[5]
  outcome: inactive
[6]
  outcome: inactive
[7]
  outcome: inactive
[8]
  AC50: 17.2 µM (active)

## CC(C)(OO)c1ccccc1
[1]
  outcome: inactive
[2]
  outcome: inactive
[3]
  outcome: inactive
[4]
  outcome: inactive
[5]
  outcome: inactive
[6]
  outcome: inactive
[7]
  outcome: inactive
[8]
  outcome: inactive

## O=C1C2(Cl)C3(Cl)C4(Cl)C(Cl)(Cl)C5(Cl)C3(Cl)C1(Cl)C5(Cl)C24Cl (stereo not given)
[1]
  AC50: 9.36 µM (active)
[2]
  outcome: inactive
[3]
  AC50: 9.9 µM (active)
[4]
  AC50: 32.5 µM (active)
[5]
  outcome: inactive
[6]
  outcome: inactive
[7]
  outcome: inactive
[8]
  AC50: 20 µM (active)

## CC(=O)[O][Hg][c]1ccccc1
[1]
  outcome: inactive
[2]
  AC50: 0.941 µM (active)
[3]
  AC50: 1.13 µM (active)
[4]
  outcome: inactive
[5]
  AC50: 0.331 µM (active)
[6]
  AC50: 0.561 µM (active)
[7]
  AC50: 713 nM (active)
[8]
  AC50: 2.02 µM (active)

## C=C(C)C(=O)[O][Sn]([CH2]CCC)([CH2]CCC)[CH2]CCC
[1]
  outcome: inactive
[2]
  outcome: inactive
[3]
  AC50: 0.0833 µM (active)
[4]
  AC50: 20 µM (active)
[5]
  outcome: inactive
[6]
  AC50: 2.81 µM (active)
[7]
  AC50: 10.8 nM (active)
[8]
  AC50: 0.116 µM (active)

## CC(C)(C)CC(C)(C)c1ccc(O)cc1
[1]
  outcome: inactive
[2]
  AC50: 5 µM (active)
[3]
  outcome: inactive
[4]
  outcome: inactive
[5]
  outcome: inactive
[6]
  outcome: inactive
[7]
  outcome: inactive
[8]
  outcome: inactive

## COC(=O)Cc1ccccc1
[1]
  outcome: inactive
[2]
  outcome: inactive
[3]
  outcome: inactive
[4]
  outcome: inactive
[5]
  outcome: inactive
[6]
  outcome: inactive
[7]
  outcome: inactive
[8]
  outcome: inactive

## O=C(OC1CCCCC1)c1ccccc1C(=O)OC1CCCCC1
[9]
  AC50: 20.5 µM (active)
[10]
  AC50: 10.1 µM (active)

## CCCCCCCCc1ccc(O)cc1
[1]
  outcome: inactive
[2]
  AC50: 5 µM (active)
[3]
  AC50: 12.7 µM (active)
[4]
  AC50: 20 µM (active)
[5]
  outcome: inactive
[6]
  outcome: inactive
[7]
  outcome: inactive
[8]
  AC50: 20 µM (active)

## O=C(O)C(Cl)(Cl)Cl
[1]
  outcome: inactive
[2]
  outcome: inactive
[3]
  outcome: inactive
[4]
  outcome: inactive
[5]
  outcome: inactive
[6]
  outcome: inactive
[8]
  outcome: inactive

## C[C@]12CCC(=O)C[C@@H]1CC[C@@H]1[C@@H]2CC[C@]2(C)[C@@H](O)CC[C@@H]12
[1]
  outcome: inactive
[2]
  outcome: inactive
[3]
  AC50: 30.5 µM (active)
[4]
  AC50: 31.1 µM (active)
[5]
  outcome: inactive
[6]
  outcome: inactive
[7]
  outcome: inactive
[8]
  AC50: 30.7 µM (active)

## CCC(C)(C)c1ccc(O)c(C(C)(C)CC)c1
[1]
  AC50: 20 µM (active)
[2]
  outcome: inactive
[3]
  AC50: 7.93 µM (active)
[4]
  AC50: 32.6 µM (active)
[5]
  AC50: 8.12 µM (active)
[6]
  AC50: 20 µM (active)
[7]
  outcome: inactive
[8]
  AC50: 20 µM (active)
